The nature of test [1]: NCI Yeast Anticancer Drug Screen. Data for the rad50 strain (AID 155).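 Note: 0% = growth of vehicle-only cultures of the same strain.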 The settings on record: S. cerevisiae rad50 strain growth inhibition, hits give high values. An outline of the steps: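 Genetically altered yeast (DNA repair pathway); compound treatment; growth inhibition vs vehicle ctrl.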
A short description of test [2]: NCI Yeast Anticancer Drug Screen. Data for the mec2-1 strain (AID 157). The settings on record: S. cerevisiae mec2-1 strain, hits give high values. A digest of the protocol: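 Yeast mec2-1 mutant treated with compound. Readout: growth inhibition vs vehicle controls.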
Test [3] can be described thus: NCI Yeast Anticancer Drug Screen. Data for the sgs1 mgt1 strain (AID 161).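 Note: 0% = growth of cultures given vehicle only.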 The settings on record: S. cerevisiae sgs1 mgt1 strain, hits give high values. An outline of the steps:
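Mutant yeast exposed to compound; growth scored against vehicle-only wells.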

A short description of test [4]: NCI Yeast Anticancer Drug Screen. Data for the cln2 rad14 strain (AID 165).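 Note: 0% = growth equal to vehicle treated cultures.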 To be noted: S. cerevisiae cln2 rad14 strain, hits give high values. A digest of the protocol:
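cln2 rad14 yeast strain; compound exposure; growth inhibition read vs vehicle controls.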

A short description of test [5]: NCI Yeast Anticancer Drug Screen. Data for the mlh1 rad18 strain (AID 175). To be noted: S. cerevisiae mlh1 rad18 strain growth inhibition, hits give high values. A digest of the protocol:
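Yeast w/ defined DNA-repair lesions; compound exposure; growth vs vehicle controls → % inhibition.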

Test [6] is described as follows: NCI Yeast Anticancer Drug Screen. Data for the bub3 strain (AID 167). To be noted: S. cerevisiae bub3 mutant strain, hits give high values. An outline of the steps:
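Yeast carrying a defined mutation is treated with each compound, and growth is compared with that of vehicle-exposed cells to give inhibition.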

[7] abbreviates: at 5.0 µM (retest, dose inferred, filed as 0.5).
The mark [8] stands for this setting: at 50.0 µM (retest, dose inferred, filed as 5.0).

SMILES strings stand for the structures. The panel holds about 79,000 compounds, 15% with a hit somewhere; the sample as a whole holds those more often. Values without a mark were called inactive. The source made the active and inactive calls. Cut-off read from the data, not from the text of the source: active = growth inhibition above about 70%; inactive = the rest.

Regarding `CC(C)SC(=S)S(=O)(=O)c1ccc(Cl)cc1`, the growth inhibition was 5% in test [1] (setting [7]); 69% in test [1] (setting [8]); 99.4% (active) in test [1] (at 50.0 µM); 0% in test [2] (setting [7]); 64% in test [2] (setting [8]); 99.8% (active) in test [2] (at 50.0 µM). Moreover, the growth inhibition in test [3] (setting [7]) was 18%; in test [3] (setting [8]) it was 74% (active); in test [3] (at 50.0 µM), 99.7% (active); in test [4] (setting [7]) it was -6%; in test [4] (setting [8]), 63%; in test [4] (at 50.0 µM), 78.2% (active). Besides, the figures for the growth inhibition in test [5] (setting [7]), in test [5] (setting [8]) and in test [5] (at 50.0 µM) were 8%, 76% (active) and 99.7% (active), respectively.

As to `O=C1OCCCN1/N=C/c1ccc([N+](=O)[O-])o1`, the growth inhibition in test [1] (setting [7]) was 16%; in test [1] (setting [8]), 59%; in test [1] (at 50.0 µM), 82% (active); in test [2] (setting [7]), 4%; in test [2] (setting [8]) it was 31%; in test [2] (at 50.0 µM), 55%. The growth inhibition is 10% in test [3] (setting [7]); 65% in test [3] (setting [8]); 84.8% (active) in test [3] (at 50.0 µM); 2% in test [4] (setting [7]); 32% in test [4] (setting [8]); 42.3% in test [4] (at 50.0 µM). Further, the growth inhibition in test [6] (setting [7]) was 8%; in test [6] (setting [8]), 62%; in test [6] (at 50.0 µM), 52.3%; in test [5] (setting [7]), 24%; in test [5] (setting [8]), 78% (active); in test [5] (at 50.0 µM), 89.2% (active).

On to `NC(N)=Nc1ccc(C(=O)Oc2c(Cl)cc([N+](=O)[O-])cc2Cl)cc1`, for which the growth inhibition in test [1] (setting [7]) is -30%; in test [1] (setting [8]) it was 46%; in test [1] (at 50.0 µM), 48%; in test [2] (setting [7]), -6%; in test [2] (setting [8]), 28%; in test [2] (at 50.0 µM), 30.2%. For the same molecule, the growth inhibition in test [3] (setting [7]) is 4%; in test [3] (setting [8]), 65%; in test [3] (at 50.0 µM) it was 71.1% (active); in test [4] (setting [7]), -9%; in test [4] (setting [8]), 32%; in test [4] (at 50.0 µM) it was 21.9%. Moreover, the values for the growth inhibition in test [5] (setting [7]), in test [5] (setting [8]) and in test [5] (at 50.0 µM) were 12%, 56% and 32.9%, respectively.

As to `CN(C)CCCNc1c2ccccc2nc2cccc([N+](=O)[O-])c12`, the growth inhibition in test [1] (setting [7]) was 93% (active); in test [1] (setting [8]), 99% (active); in test [1] (at 50.0 µM), 89.4% (active); in test [2] (setting [7]) it was 95% (active); in test [2] (setting [8]), 99% (active); in test [2] (at 50.0 µM) it was 93% (active). Moreover, the growth inhibition in test [3] (setting [7]) is 95% (active); in test [3] (setting [8]) it was 99% (active); in test [3] (at 50.0 µM), 92.8% (active); in test [4] (setting [7]), 95% (active); in test [4] (setting [8]), 99% (active); in test [4] (at 50.0 µM), 89.2% (active). The growth inhibition in test [6] (setting [7]) was 76% (active); in test [6] (setting [8]), 99% (active); in test [6] (at 50.0 µM), 90.8% (active); in test [5] (setting [7]), 90% (active); in test [5] (setting [8]) it was 98% (active); in test [5] (at 50.0 µM), 89.9% (active).

Take `COc1ccc2c(c1)CC[C@@H]1[C@@H]2CC[C@]2(C)/C(=N/OCCN3CCCC3)CC[C@@H]12`: the growth inhibition in test [1] (setting [7]) was 95% (active); in test [1] (setting [8]), 99% (active); in test [1] (at 50.0 µM), 89.5% (active); in test [2] (setting [7]), 38%; in test [2] (setting [8]) it was 99% (active); in test [2] (at 50.0 µM), 91.8% (active). The growth inhibition in test [3] (setting [7]) was 24%; in test [3] (setting [8]), 96% (active); in test [3] (at 50.0 µM), 92.1% (active); in test [4] (setting [7]), 46%; in test [4] (setting [8]) it was 98% (active); in test [4] (at 50.0 µM) it was 89.7% (active). The growth inhibition was 49% in test [6] (setting [7]); 97% (active) in test [6] (setting [8]); 91.1% (active) in test [6] (at 50.0 µM); 39% in test [5] (setting [7]); 99% (active) in test [5] (setting [8]); 91.1% (active) in test [5] (at 50.0 µM).

For the molecule `CC(C)(C)C1=NN=C2c3ccccc3C(=O)C21` (stereo not drawn), the growth inhibition in test [1] (setting [7]) is 0%; in test [1] (setting [8]), 57%; in test [1] (at 50.0 µM), 68.2%; in test [2] (setting [7]), -3%; in test [2] (setting [8]) it was 44%; in test [2] (at 50.0 µM) it was 9.45%. Besides, the growth inhibition was -1% in test [3] (setting [7]); 60% in test [3] (setting [8]); 53.2% in test [3] (at 50.0 µM); -12% in test [4] (setting [7]); 14% in test [4] (setting [8]); 58.9% in test [4] (at 50.0 µM). The growth inhibition is 19% in test [6] (setting [7]); 87% (active) in test [6] (setting [8]); 78.7% (active) in test [6] (at 50.0 µM); -3% in test [5] (setting [7]); 44% in test [5] (setting [8]); 60.7% in test [5] (at 50.0 µM).

`CC(=O)OC1CCCCCCCCCCC12OCCO2` (stereo not drawn): the growth inhibition in test [1] (setting [7]) is 23%; in test [1] (setting [8]), 96% (active); in test [1] (at 50.0 µM), 30%; in test [2] (setting [7]), 5%; in test [2] (setting [8]), 98% (active); in test [2] (at 50.0 µM), 63%. Moreover, the growth inhibition was 20% in test [3] (setting [7]); 99% (active) in test [3] (setting [8]); 73.5% (active) in test [3] (at 50.0 µM); 1% in test [4] (setting [7]); 96% (active) in test [4] (setting [8]); 63.6% in test [4] (at 50.0 µM). Besides, the figures for the growth inhibition in test [5] (setting [7]), in test [5] (setting [8]) and in test [5] (at 50.0 µM) were 10%, 96% (active) and 92% (active), respectively.

Regarding `CC(C)CCCC(C)C1CCC2C3C=CC4=CCCCC4(C)C3CCC12C` (stereo not drawn), the growth inhibition in test [1] (setting [7]) is -18%; in test [1] (setting [8]), 95% (active); in test [1] (at 50.0 µM), 97.6% (active); in test [2] (setting [7]), 3%; in test [2] (setting [8]) it was 98% (active); in test [2] (at 50.0 µM), 94.8% (active). Besides, the growth inhibition was -8% in test [3] (setting [7]); 96% (active) in test [3] (setting [8]); 8.35% in test [3] (at 50.0 µM); -5% in test [4] (setting [7]); 94% (active) in test [4] (setting [8]); 93% (active) in test [4] (at 50.0 µM). For the same molecule, the growth inhibition in test [6] (setting [7]) is -4%; in test [6] (setting [8]), 93% (active); in test [6] (at 50.0 µM), 91.2% (active); in test [5] (setting [7]) it was 31%; in test [5] (setting [8]), 98% (active); in test [5] (at 50.0 µM), 98.1% (active).

Consider `CCc1nc(N)nc(N)c1-c1ccc(NCCCCCCCCCCCCN)c([N+](=O)[O-])c1`, for which the growth inhibition in test [1] (setting [7]) is -18%; in test [1] (setting [8]), 99% (active); in test [1] (at 50.0 µM), 94.2% (active); in test [2] (setting [7]), -11%; in test [2] (setting [8]), 99% (active); in test [2] (at 50.0 µM), 99.2% (active). For the same molecule, the growth inhibition in test [3] (setting [7]) was -1%; in test [3] (setting [8]) it was 99% (active); in test [3] (at 50.0 µM), 40.4%; in test [4] (setting [7]), -24%; in test [4] (setting [8]), 98% (active); in test [4] (at 50.0 µM) it was 87% (active). The growth inhibition in test [6] (setting [7]) is -5%; in test [6] (setting [8]) it was 99% (active); in test [6] (at 50.0 µM), 98.5% (active); in test [5] (setting [7]), -19%; in test [5] (setting [8]), 99% (active); in test [5] (at 50.0 µM), 98.7% (active).

The values are drawn from PubChem BioAssay (NCI).
